# From article PMC7862700, “An all-to-all approach to the identification of sequence-specific readers for epigenetic DNA modifications on cytosine”
# Columns and labels:
# Test in all cases: DAPPL (digital affinity profiling via proximity ligation, sequencing); 10 mM Tris-HCl pH 7.5, 50 mM NaCl, 1 mM DTT, 4% glycerol, room temperature, 30 min; GST-TFs on glutathione beads, 16-mer random dsDNA library, 0.1% formaldehyde crosslink after washing; high values mean tight binding
# Conditions in all cases: protein: recombinant; tags: N-terminal GST; dsDNA, one strand shown
# [1] = target: T1, FLI1 (Homo sapiens, UniProt Q01543 1-452)
# T1 sequence: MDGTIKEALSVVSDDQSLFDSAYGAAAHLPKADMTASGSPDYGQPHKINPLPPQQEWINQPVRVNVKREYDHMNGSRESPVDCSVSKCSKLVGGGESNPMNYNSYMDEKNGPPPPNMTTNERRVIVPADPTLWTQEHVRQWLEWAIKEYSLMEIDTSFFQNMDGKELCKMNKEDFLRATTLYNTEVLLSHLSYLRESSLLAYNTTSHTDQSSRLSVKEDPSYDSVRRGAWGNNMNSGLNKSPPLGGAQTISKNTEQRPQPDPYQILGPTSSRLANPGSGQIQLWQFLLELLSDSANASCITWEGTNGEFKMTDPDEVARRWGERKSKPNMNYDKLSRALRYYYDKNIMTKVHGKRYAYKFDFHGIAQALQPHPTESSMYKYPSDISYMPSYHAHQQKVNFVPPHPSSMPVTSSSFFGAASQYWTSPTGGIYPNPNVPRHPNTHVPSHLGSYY
# Outline: (§1)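 Human transcription factors fused to GST were expressed in yeast, captured on glutathione beads, given DNA barcodes and pooled with a GST-only negative control. Pools were incubated with 200 nmole of a 16-mer random double-stranded DNA library in Tris/NaCl/DTT/glycerol buffer at room temperature for 30 min. They were then washed, crosslinked with 0.1% formaldehyde, proximity-ligated (BsaI/T4 ligase, 1 h, 37 °C), PCR-amplified and sequenced on an Illumina NextSeq500. Binding signal is each 6-mer's read frequency for a factor divided by its frequency for the GST control.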
# [2] = target: T2, ELK1 (Homo sapiens, UniProt P19419 1-428)
# T2 sequence: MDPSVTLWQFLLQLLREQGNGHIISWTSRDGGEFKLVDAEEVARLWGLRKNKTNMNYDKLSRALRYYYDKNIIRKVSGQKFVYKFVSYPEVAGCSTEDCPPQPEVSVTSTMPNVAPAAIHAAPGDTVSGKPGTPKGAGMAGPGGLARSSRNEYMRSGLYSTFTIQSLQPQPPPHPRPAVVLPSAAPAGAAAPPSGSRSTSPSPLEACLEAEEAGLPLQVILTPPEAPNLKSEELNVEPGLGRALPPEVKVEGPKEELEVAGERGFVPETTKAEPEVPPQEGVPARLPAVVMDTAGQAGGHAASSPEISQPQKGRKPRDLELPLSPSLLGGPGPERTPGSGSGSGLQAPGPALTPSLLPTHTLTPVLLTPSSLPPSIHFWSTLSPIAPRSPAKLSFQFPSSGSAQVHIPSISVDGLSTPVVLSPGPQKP
# Outline: as §1
# [3] = target: T3, GABPA (Homo sapiens, UniProt Q06546 1-454)
# T3 sequence: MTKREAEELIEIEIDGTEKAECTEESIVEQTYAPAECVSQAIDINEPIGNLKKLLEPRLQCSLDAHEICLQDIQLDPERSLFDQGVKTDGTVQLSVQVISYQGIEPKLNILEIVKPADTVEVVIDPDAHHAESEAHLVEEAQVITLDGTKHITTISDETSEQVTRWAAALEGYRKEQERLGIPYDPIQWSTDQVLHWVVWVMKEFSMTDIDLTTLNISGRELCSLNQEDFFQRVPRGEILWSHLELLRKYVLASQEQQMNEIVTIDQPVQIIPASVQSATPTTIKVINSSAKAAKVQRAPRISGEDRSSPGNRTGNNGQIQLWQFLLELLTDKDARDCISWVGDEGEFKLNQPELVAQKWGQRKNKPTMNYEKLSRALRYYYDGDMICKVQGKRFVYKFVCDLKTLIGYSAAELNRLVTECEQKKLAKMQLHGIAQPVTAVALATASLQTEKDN
# Outline: as §1
# [4] = target: T4, ERG (Homo sapiens, UniProt P11308 1-479)
# T4 sequence: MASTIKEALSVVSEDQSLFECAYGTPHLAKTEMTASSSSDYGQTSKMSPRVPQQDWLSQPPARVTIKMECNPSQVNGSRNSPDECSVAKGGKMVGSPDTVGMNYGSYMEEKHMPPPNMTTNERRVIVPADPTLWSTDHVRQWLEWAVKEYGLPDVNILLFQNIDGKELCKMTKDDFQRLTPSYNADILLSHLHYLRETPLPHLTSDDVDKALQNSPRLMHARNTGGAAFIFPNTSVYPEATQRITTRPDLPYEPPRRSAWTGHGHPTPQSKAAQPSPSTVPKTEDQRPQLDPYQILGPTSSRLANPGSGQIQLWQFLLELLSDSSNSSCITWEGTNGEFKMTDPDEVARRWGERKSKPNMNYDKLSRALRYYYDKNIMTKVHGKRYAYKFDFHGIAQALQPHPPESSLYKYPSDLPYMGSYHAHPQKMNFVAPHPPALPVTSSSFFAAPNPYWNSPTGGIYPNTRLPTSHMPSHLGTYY
# Outline: as §1
# [5] = target: ELF1 (Homo sapiens, UniProt P32519 1-619)
# Outline: as §1
# [6] = target: T5, EHF (Homo sapiens, UniProt Q9NZC4 1-300)
# T5 sequence: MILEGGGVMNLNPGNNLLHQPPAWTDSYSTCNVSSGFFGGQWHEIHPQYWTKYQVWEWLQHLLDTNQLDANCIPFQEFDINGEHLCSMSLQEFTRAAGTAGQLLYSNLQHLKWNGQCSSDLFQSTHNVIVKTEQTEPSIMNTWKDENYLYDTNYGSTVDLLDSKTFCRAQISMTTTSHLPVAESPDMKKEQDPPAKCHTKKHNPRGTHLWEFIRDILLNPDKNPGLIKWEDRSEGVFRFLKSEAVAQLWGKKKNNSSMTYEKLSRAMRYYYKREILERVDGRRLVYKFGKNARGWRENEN
# Outline: as §1
# [7] = target: SPI1 (Homo sapiens, UniProt P17947 1-270)
# Outline: as §1
# [8] = target: SPIB (Homo sapiens, UniProt Q01892 1-262)
# Outline: as §1
# [9] = target: T6, ELK3 (Homo sapiens, UniProt P41970 1-407)
# T6 sequence: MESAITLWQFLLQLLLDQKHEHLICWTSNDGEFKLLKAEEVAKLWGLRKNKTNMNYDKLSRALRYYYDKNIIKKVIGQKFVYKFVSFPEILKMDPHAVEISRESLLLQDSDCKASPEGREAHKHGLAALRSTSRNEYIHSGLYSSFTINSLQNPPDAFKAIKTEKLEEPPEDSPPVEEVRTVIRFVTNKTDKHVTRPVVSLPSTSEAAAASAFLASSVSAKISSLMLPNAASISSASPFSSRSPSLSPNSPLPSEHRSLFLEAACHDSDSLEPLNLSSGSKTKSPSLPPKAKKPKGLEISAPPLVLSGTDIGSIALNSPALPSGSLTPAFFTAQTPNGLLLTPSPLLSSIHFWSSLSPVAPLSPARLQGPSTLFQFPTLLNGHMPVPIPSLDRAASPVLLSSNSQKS
# Outline: as §1
# SPIB, sequence (Q01892 whole entry): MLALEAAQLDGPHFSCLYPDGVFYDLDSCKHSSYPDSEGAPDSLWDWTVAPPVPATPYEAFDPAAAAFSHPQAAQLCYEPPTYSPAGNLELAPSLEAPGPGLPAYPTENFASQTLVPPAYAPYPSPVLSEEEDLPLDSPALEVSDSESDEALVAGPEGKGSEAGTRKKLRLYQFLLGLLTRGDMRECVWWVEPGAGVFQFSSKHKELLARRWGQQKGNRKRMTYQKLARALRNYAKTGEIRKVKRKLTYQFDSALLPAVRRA
# ELF1, sequence (P32519 whole entry): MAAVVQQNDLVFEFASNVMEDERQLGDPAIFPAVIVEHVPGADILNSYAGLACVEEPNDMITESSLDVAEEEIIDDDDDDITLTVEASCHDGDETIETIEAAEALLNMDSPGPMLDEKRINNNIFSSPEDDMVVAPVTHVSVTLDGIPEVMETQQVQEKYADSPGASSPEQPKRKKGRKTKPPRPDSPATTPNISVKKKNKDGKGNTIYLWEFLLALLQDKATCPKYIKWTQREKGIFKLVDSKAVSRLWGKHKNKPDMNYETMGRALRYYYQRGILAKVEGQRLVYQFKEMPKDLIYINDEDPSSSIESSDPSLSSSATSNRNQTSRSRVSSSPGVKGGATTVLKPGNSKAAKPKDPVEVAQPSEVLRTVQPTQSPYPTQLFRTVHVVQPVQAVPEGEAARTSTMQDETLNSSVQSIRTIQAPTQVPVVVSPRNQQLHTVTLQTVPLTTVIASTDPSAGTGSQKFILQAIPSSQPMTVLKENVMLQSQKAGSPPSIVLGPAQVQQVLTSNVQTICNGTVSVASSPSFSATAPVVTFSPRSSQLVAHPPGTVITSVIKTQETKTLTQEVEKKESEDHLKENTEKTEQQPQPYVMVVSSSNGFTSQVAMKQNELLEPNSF
sequence,measurement,setting,value
TCCCTA,binding signal,[1],"1.35 fold enrichment (6-mer frequency, TF over GST control)"
same,binding signal,[2],"1.26 fold enrichment (6-mer frequency, TF over GST control)"
same,binding signal,[3],"1.26 fold enrichment (6-mer frequency, TF over GST control)"
same,binding signal,[4],"1.3 fold enrichment (6-mer frequency, TF over GST control)"
same,binding signal,[5],"1.32 fold enrichment (6-mer frequency, TF over GST control)"
same,binding signal,[6],"1.27 fold enrichment (6-mer frequency, TF over GST control)"
same,binding signal,[7],"1.52 fold enrichment (6-mer frequency, TF over GST control)"
same,binding signal,[8],"1.32 fold enrichment (6-mer frequency, TF over GST control)"
same,binding signal,[9],"1.34 fold enrichment (6-mer frequency, TF over GST control)"
